Measurements published in PubChem BioAssay (NCI).
The panel holds about 83,000 compounds, 20% with a hit somewhere; the sample as a whole holds those more often.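 The test compound was applied at a single concentration to cells in 96-well plates for 48 hours, and percent growth was recorded.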 A number with no mark means an inactive call. The source made the active and inactive calls. The calls were made as follows: active = growth percent below 10; inactive = the rest.

Tests used:
Test in all cases: NCI-60 one-dose screen, 48 h (100 = growth as untreated, 0 = no growth, -100 = all killed)
Details in all cases: 10 µM unless noted
NCI-H23 lung = tested on: NCI-H23 lung
NCI-H322M lung = tested on: NCI-H322M lung
HOP-62 NSCLC = tested on: HOP-62 NSCLC
NCI-H460 lung = tested on: NCI-H460 lung
HOP-92 NSCLC = tested on: HOP-92 NSCLC
NCI-H522 lung = tested on: NCI-H522 lung
A549/ATCC NSCLC = tested on: A549/ATCC NSCLC
786-0 renal = tested on: 786-0 renal
COLO 205 colon = tested on: COLO 205 colon

Compound | growth (NCI-H23 lung) | growth (NCI-H322M lung) | growth (HOP-62 NSCLC) | growth (NCI-H460 lung) | growth (HOP-92 NSCLC) | growth (NCI-H522 lung) | growth (A549/ATCC NSCLC) | growth (786-0 renal) | growth (COLO 205 colon)
O=C(O)C(c1ccccc1)N1C(=O)CSC1=S (centres undefined) | 106% | 97.9% | 99.5% | 107% | 111% | 88.2% | 92% | 102% | 108%
COc1cccc(-c2nn(-c3ccccc3)cc2-c2ccnc(N3CCOCC3)c2)c1 | 82.4% | 98.7% | 96.2% | 91.3% | 66.3% | 71.4% | 86.8% | 99% | 98.5%
Cc1nc(NC(=O)COc2ccc(/C=C3\Cc4ccc(Cl)cc4C3=O)cc2)sc1C | 100% | 183% | 102% | 101% | 88.9% | 78.9% | 105% | 103% | 120%
O=C(N/N=C/[C@@H](O)[C@H](O)[C@H](O)CO)c1ccc(NC(=O)c2cccnc2)cc1 | 107% | 104% | 102% | 108% | 103% | 99.3% | 101% | 106% | 107%
COc1cccc(-c2nc(-c3ccc(NC(=O)OC(C)C)cc3)[nH]c2-c2ccnc(Br)c2)c1 | 15.7% | 35.4% | 22.7% | 16.7% | 40.7% | 26.8% | 29% | 0.518% (active) | 25.7%
COc1ccc(C2NC(=O)C(C#N)c3c2sc2c(F)cccc32)c(OC)c1 (centres undefined) | 64.8% | 90.4% | 57.4% | 31.8% | 42.2% | 7.97% (active) | 58.5% | 68.5% | 88.3%
c1ccc(OCc2nnc(-c3ccc(Oc4ccccc4)cc3)o2)cc1 | 94.2% | 106% | 86.4% | 104% | 84.6% | 86.8% | 96% | 99.1% | 104%
O=C(Cc1ccc(F)c(Cl)c1)Nc1cc(C2(C(F)(F)F)CC2)nn1Cc1ccccc1 | 55.3% | 89.6% | -32.7% (active) | 79% | -19.5% (active) | 58.2% | 60.3% | 34.6% | 66.3%
N#CC1=C(N)Oc2c(sc3c(Br)cccc23)C1c1ccc([N+](=O)[O-])cc1 (centres undefined) | 11.7% | 40.6% | 26.6% | -7.51% (active) | -7.19% (active) | -6.47% (active) | 24.7% | 10.2% | -49.7% (active)
CCN1C(=O)N(CC)C2Nn3c(s/c(=C4\C(=O)Nc5ccccc54)c3=O)=NC21 (centres undefined) | 48.6% | 71.5% | 68.4% | 23.7% | 69.7% | 15.4% | 55.1% | 32% | 19.5%
Cc1nc2ccccc2c(/C=C/c2ccc(Cl)cc2)c1C(=O)/C=C/c1cccs1 | 67.8% | 87.4% | 94.9% | 66.7% | 64.1% | 57.4% | 88.1% | 87.4% | 82%
O=C(Cc1ccc2c(c1)OCCO2)Nc1nc2ccc(F)cc2s1 | 87.1% | 105% | 93.4% | 103% | 109% | 87.2% | 102% | 104% | 124%
CC1=C(SCCC(=O)OC(C[Se]C2=C(C)C(=O)c3ccccc3C2=O)C(=O)NC(C)(C)C)C(=O)c2ccccc2C1=O (centres undefined) | -42.7% (active) | -79.8% (active) | -65.4% (active) | -59% (active) | -66.6% (active) | -48.2% (active) | -40% (active) | -86.1% (active) | -86.4% (active)
CS(=O)(=O)N(c1cc(-c2ccc3ncnc(Nc4ccc(F)c(Cl)c4)c3c2)cnc1Cl)S(C)(=O)=O | 34.7% | 34.8% | 42% | 34.2% | -12.2% (active) | 52.5% | 57.3% | 35% | 45.1%
Brc1ccc2[nH]cc(-c3nc(-c4c[nH]c5ccncc45)cs3)c2c1 | -41.6% (active) | -18.6% (active) | -79.1% (active) | -91.1% (active) | -34.3% (active) | -68.4% (active) | -77.6% (active) | -91.3% (active) | -76.4% (active)
Cc1ncc(C(=O)Nc2ccc(CN3CCN(C)CC3)c(C(F)(F)F)c2)cc1C#Cc1ccc(N)nc1 | 3.94% (active) | 20.1% | 18.7% | -60.3% (active) | -15.9% (active) | -8.12% (active) | 11.3% | -48.8% (active) | 5.35% (active)
O=C(N/N=C/[C@H](O)[C@@H](O)[C@@H](O)[C@H](O)CO)c1ccc(NC(=O)c2cccnc2)cc1 | 110% | 103% |  | 108% | 111% | 96.2% | 102% | 113% | 110%
COc1cc2cc(Oc3ccc(NC(=O)Nc4ccc(F)c(C(F)(F)F)c4)cc3)c(C)nc2cc1OCCN1CCOCC1 | 0.421% (active) | 60.7% | 24.4% | 7.19% (active) | -12.9% (active) | 13.6% | 12.7% | 35% | -6.62% (active)
CCc1ccc(Oc2c(-c3ccc(OCCc4cccc(C(F)(F)F)c4)cc3O)n[nH]c2C(F)(F)F)cc1 | 4.8% (active) | 76.7% | 76.6% | 2.53% (active) | -5.8% (active) | -20.5% (active) | 55.9% | 91.2% | 100%
O=C(/C=C/c1sc(Cl)nc1Cl)c1ccc(Br)cc1 | 85.8% | 100% | 97.3% | 103% | 90.2% | 86.6% | 96.1% | 92.2% | 78.8%
